Compound activity as filed in PubChem.
Most compounds without a hit are left out; they make up all but 1.1% or so of the library.
OPRM1-OPRD1 inv – inverse agonists of human mu-delta opioid receptor heterodimerization; 0.21% of 340,000 active; cell-based MOR-DOR heterodimer luminescence, inverse agonism; P35372+P41143; inhibition, % at 9.3 µM; in the data active means inhibition above about 22%, passing the limit was not always enough
MOR-DOR ag – agonists of human mu-delta opioid receptor heterodimerization; AID 504326; cells, OPRM1-OPRD1 heterodimerization, luminescence; 0.3% of 340,000 active; activation, % at 9.3 µM
HTR5A ag ctr – counter-screen for OPRM1-OPRD1 agonists: human HTR5A agonism; P47898; HTR5A agonist assay, luminescence, cell-based; activation, % at 9.3 µM; 0.61% of 340,000 active; AID 504692; in the data active means activation mostly above about 9.5%, no sharp cut-off; inactive means mostly below about 7.6%
Target sequence (P47898 whole entry, looked up): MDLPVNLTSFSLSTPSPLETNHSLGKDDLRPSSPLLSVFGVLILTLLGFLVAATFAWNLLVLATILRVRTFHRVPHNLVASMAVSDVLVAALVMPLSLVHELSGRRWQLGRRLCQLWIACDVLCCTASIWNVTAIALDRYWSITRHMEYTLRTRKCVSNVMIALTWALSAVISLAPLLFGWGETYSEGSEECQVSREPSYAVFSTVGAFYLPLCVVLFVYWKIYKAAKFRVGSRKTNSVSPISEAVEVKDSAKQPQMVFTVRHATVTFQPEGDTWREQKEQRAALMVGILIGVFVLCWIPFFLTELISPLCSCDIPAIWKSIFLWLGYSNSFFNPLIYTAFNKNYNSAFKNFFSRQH
HTR5A inv ag – inverse agonist of human HTR5A in OPRM1-OPRD1 counter-screen. P47898. inhibition, % at 9.3 µM. AID 504634. 0.083% of 340,000 active. HTR5A cell line, luminescence, inverse agonism; in the data active means inhibition mostly above about 23%, no sharp cut-off; inactive means mostly below about 18%
OPRM1-D1 ag cf – confirmation of human OPRM1-OPRD1 heterodimerization agonists; shares compounds with MOR-DOR ag; cells, MOR-DOR heterodimerization, luminescence complementation; activation, % at 9.3 µM; 45% of 830 active
HTR5A ag ctr2 – HTR5A agonism, opioid heterodimer counter-screen. shares compounds with MOR-DOR ag. HTR5A agonist counterscreen, cell luminescence. activation, % at 9.3 µM. 8% of 830 active. AID 504905; in the data active means activation above about 17%
Large screens that a line does not name were inactive (follow-up assays come after a bar, where shown). Unless noted, no stated cut-off is given here; in the data, active means activation above about 18%; inactive means the rest.

COc1ccccc1N1CCN(C(=O)c2ccc3c(Cl)c4c(nc3c2)CCCC4)CC1	none
Cc1ccc(-c2csc(/C(C#N)=C(\O)CCl)n2)cc1	MOR-DOR ag 19.7 | OPRM1-D1 ag cf inactive | HTR5A ag ctr2 inactive
Cc1nc(CN(C)C(=O)C2CCC(=O)N(CCc3cccc(F)c3)C2)cs1 (stereo not drawn)	none
O=C(Nc1ccc2oc(=O)ccc2c1)c1ccc(-c2ccccc2[N+](=O)[O-])o1	MOR-DOR ag 27, HTR5A ag ctr 14
O=S(=O)(Oc1ccccc1)c1cccnc1	none
O=S(=O)(NCc1ccccc1F)c1cccc(S(=O)(=O)N2CCOCC2)c1	none
COc1cccc(N2CCN(c3ncnc4c3cnn4-c3ccc(C)cc3C)CC2)c1	MOR-DOR ag 23.4 | OPRM1-D1 ag cf 27.3 | HTR5A ag ctr2 inactive
Cc1cccc(NC(=S)Nn2cnnc2)c1C	none
COc1ccccc1N1CCN(C(=O)C2CCN(C(=O)c3cccc(Cl)c3)CC2)CC1	none
COc1ccc(NC(=O)N(C)C[C@H]2Oc3ccc(NC(=O)Cc4ccccc4)cc3C(=O)N([C@H](C)CO)C[C@@H]2C)cc1	none
CN(C)CCCN(C(=O)c1ccc(Br)s1)c1nc2cc3c(cc2s1)OCCO3	MOR-DOR ag 35 | OPRM1-D1 ag cf 93 | HTR5A ag ctr2 inactive
O=C(CCCOc1ccccc1)Nc1ccc(Cl)c(S(=O)(=O)N2CCOCC2)c1	none
Cc1c(C(=O)N(Cc2ccccc2Cl)C2CCS(=O)(=O)C2)oc2ccccc12 (stereo not drawn)	none
Cc1ccc2sc(N(CCCN(C)C)C(=O)c3ccc(S(=O)(=O)N(C)Cc4ccccc4)cc3)nc2c1C	MOR-DOR ag 40.3 | OPRM1-D1 ag cf inactive | HTR5A ag ctr2 inactive
NC1=C(Cl)C(=O)c2ccc(S(N)(=O)=O)cc2C1=O	MOR-DOR ag 39, HTR5A ag ctr 16 | OPRM1-D1 ag cf inactive | HTR5A ag ctr2 inactive
Cc1onc(-c2ccccc2Cl)c1C(=O)N1CCN(S(=O)(=O)c2ccc(F)c(F)c2)CC1	none
CNC[C@H](CC1CCCCC1)NC[C@H](Cc1ccccc1)NCCC12CC3CC(CC(C3)C1)C2	MOR-DOR ag 95 | OPRM1-D1 ag cf 164 | HTR5A ag ctr2 39
Cc1ccc2nc(NC(=O)CS(=O)(=O)Cc3ccccc3)sc2c1	none
COC(=O)CSc1nnc(-c2sc3cc(OC)ccc3c2Cl)n1C	MOR-DOR ag 18.5 | OPRM1-D1 ag cf inactive | HTR5A ag ctr2 inactive
CC(Sc1nnc(-c2ccccc2F)n1C1CC1)C(=O)N1CCCC1 (stereo not drawn)	none
Cc1ccc(Cn2ccsc2=NC(=O)COC(=O)c2ccc(NC(=O)CC#N)cc2)cc1	none
O=C(NC1CCCN(Cc2ccc(Cl)cc2)C1)c1ccccc1C(F)(F)F (stereo not drawn)	none
Cc1cccc(C(=O)NNC(=O)c2cc3cc4ccccc4nc3s2)c1	MOR-DOR ag 22 | OPRM1-D1 ag cf inactive | HTR5A ag ctr2 inactive
CNC(=S)N1N=C(c2ccc(C)cc2)CC1c1ccc(Cl)cc1 (stereo not drawn)	none
Cc1ccc(Cl)cc1NC(=O)CNCC(c1ccccc1)N(C)C (stereo not drawn)	MOR-DOR ag 50 | OPRM1-D1 ag cf 76 | HTR5A ag ctr2 inactive
COC(=O)[C@H](CC(C)C)N1Cc2cc(OC)cc(OC)c2-c2ccccc2S1(=O)=O	none
CC1=C/C(=C(\c2cc(C)c(O)c(Br)c2)c2ccccc2S(=O)(=O)O)C=C(Br)C1=O	OPRM1-OPRD1 inv 28.0
CCC(=O)NC(c1ccc(N(C)C)cc1)c1c(O)ccc2ccccc12 (stereo not drawn)	none
COc1ccc(Cl)cc1NC(=S)NCc1ccccn1	none
CCn1c(SCC(=O)NCC2CCCO2)nc2c([nH]c3ccccc32)c1=O (stereo not drawn)	none
COc1ccccc1-n1c(=S)sc2c(=O)n(Cc3ccco3)c(SC)nc21	HTR5A ag ctr 10.2
CCOC(=O)C1(CCOc2ccccc2)CCN(Cc2ccc3c(c2)OCCO3)CC1	MOR-DOR ag 25 | OPRM1-D1 ag cf 44 | HTR5A ag ctr2 inactive
O=C(CN1c2ccccc2Sc2ccccc21)N/N=C/c1ccc(Cl)cc1Cl	none
CCOCCCNC(=O)C1CCN(C(=O)N(C)C)CC1	none
CCc1nnc(NC(=O)CC(C)c2ccccc2)s1 (stereo not drawn)	none
